# Screen size: about 52,000 compounds; about 4,300 (8.3%) were called active. No stated cut-off is given here; in the data, active means survival mostly below about 52% (no sharp cut-off); inactive means mostly above about 56%. The sample as a whole holds a higher share of actives than the screen did.
# Test system: DeltatarO mutant
# Assay: growth inhibition of S. aureus wild type versus tarO mutant, primary screen, teichoic acid synthesis inhibitors, RN4220, OD600 (AID 463173)
# Conditions: OD600, 18 h, hits give low values, screened at 18.75 µg/mL (by protocol)
row,Compound,survival
1,COc1cccc(CNC(=O)c2ccc3c(Cl)c4c(nc3c2)CCCC4)c1,49% (active)
2,CC(C)(C)c1nnc(NS(=O)(=O)c2ccc(F)cc2)s1,82% (inactive)
3,CCOc1ccc(-n2nc3ccc(NC(=O)c4cccc(F)c4)cc3n2)cc1,84% (inactive)
4,O=C(Nc1cccc(-c2nc3ccccc3[nH]2)c1)c1c(F)cccc1F,37% (active)
5,CCn1c2c(c(=O)n3ncc(C(=O)Nc4ccc(Cl)cc4C)c13)CN(Cc1ccc(OC)cc1)CC2,87% (inactive)
6,O=C(NCc1cccs1)c1ccc(Cn2c(SCc3ccc(F)cc3)nc3cccnc32)cc1,84% (inactive)
7,CCOc1ccc(C(=O)Nc2c(C(=O)c3ccccc3)oc3ccccc23)cc1,72% (inactive)
8,Nc1ccc(Oc2ccc(C(=O)O)c(C(=O)O)c2)cc1,98% (inactive)
9,CCOC(=O)c1ccc(CN(Cc2ccccc2C)S(=O)(=O)c2ccc(C(C)(C)C)cc2)cc1,83% (inactive)
10,CCn1cc2nc(SCc3cccc(C(F)(F)F)c3)n(Cc3ccc(Cl)cc3)c(=O)c2n1,124% (inactive)
11,COc1ccc(CCNC(=O)c2ccc3nc(CCc4ccccc4)oc3c2)cc1OC,37% (active)
12,Cc1cc(C)cc(C(=O)Nc2ccc(-c3nc4ncccc4o3)cc2)c1,56% (inactive)
13,Cc1ccc(NC(=O)Cn2c(=O)n(CCCCCC(=O)NCc3ccc(F)cc3)c(=O)c3sccc32)c(C)c1,66% (inactive)
14,O=C(C1CCCN(S(=O)(=O)c2cccc3nsnc23)C1)N1CCN(c2ccccc2)CC1 (configuration not stated),79% (inactive)
15,Cc1ccc(CN2CCC(CNc3ncnc4onc(-c5ccc(Cl)cc5)c34)CC2)cc1,80% (inactive)
16,CCOC(=O)c1cccc(NC(=O)CCc2c(C)nc3cc(-c4ccc(Cl)cc4)nn3c2C)c1,35% (active)
17,Cc1nc2ccn(Cc3ccco3)c(=O)c2cc1C(=O)N1CCN(c2ccc(F)cc2)CC1,135% (inactive)
18,CCc1ccc(NC(=O)c2cnn3c(C(F)F)cc(C)nc23)cc1,96% (inactive)
19,COc1ccc(C(=O)NCC(c2ccc3c(c2)OCO3)N2CCN(C)CC2)cc1 (configuration not stated),47% (active)
20,COc1cccc(CNC(=O)CCc2c(C)nn(-c3ccc(N4CCOCC4)nn3)c2C)c1,100% (inactive)
21,Cc1cccc(-c2noc(CN(C3CCCCC3)S(=O)(=O)c3ccc(F)cc3)n2)c1,71% (inactive)
22,COC(=O)CN1C(=O)CSc2ccc(S(=O)(=O)Nc3cccc(C)c3C)cc21,63% (inactive)

row,Compound,survival
1,CCOc1cc(C(=O)N2CCC(c3ccncc3)CC2)cc(OCC)c1OCC,17% (active)
2,N=Nc1c(O)n(CC(=O)Nc2ccccc2)c2ccccc12,87% (inactive)
3,O=C(Nc1nnc(S(=O)(=O)N2CCCc3ccccc32)s1)c1ccccc1Br,17% (active)
4,CC(C)(C)NS(=O)(=O)c1ccc2nc(NC(=O)c3cccnc3)sc2c1,86% (inactive)
5,COc1ccc(C(=O)Nc2ccccc2)cc1S(=O)(=O)Nc1ccc(Br)cc1,78% (inactive)
6,CCN(CC)CCn1c(-c2ccccc2)csc1=Nc1ccccc1,42% (active)
7,O=C1C2C3c4ccccc4C(c4ccccc43)C2C(=O)N1Cc1ccccn1 (configuration not stated),83% (inactive)
8,Cc1ccc(N2CCN(c3cc(C)nc4c(-c5ccc(Cl)cc5)c(C)nn34)CC2C)cc1 (configuration not stated),55% (inactive)
9,O=C(Nc1cccc2cccnc12)c1cccc2ccccc12,1% (active)
10,COc1cc(NC(=O)c2cc3cc4ccc(C)cc4nc3o2)cc(OC)c1OC,89% (inactive)
11,Cc1ccc(-n2nc(C)c3c(C(=O)Nc4ccccc4C(F)(F)F)cc(C)nc32)cc1,95% (inactive)
12,CCOC(=O)c1ccc(NC(=O)Cn2cc(C(=O)c3cccs3)c3ccccc32)cc1,62% (inactive)
13,O=C(Cn1nc2c(cc1=O)CCCC2)Nc1ccc(F)cc1F,118% (inactive)
14,Cc1cccc(N2CCN(C(=O)c3cccc(-n4c(C)nc5cccnc54)c3)CC2)c1C,104% (inactive)
15,CCOc1ccc(OCC)c(Nc2nc3ccccc3c3nnc(C)n23)c1,91% (inactive)
16,COc1cccc(NC(=O)c2nn(-c3ccc(C)cc3)c(=O)n(C)c2=O)c1,124% (inactive)
17,COc1cccc(C(=O)Nc2nc(-c3nnn(-c4cc(C)ccc4C)c3C)ns2)c1,88% (inactive)
18,COCCCNC(=O)C1CCN(C(=O)c2cc3sccc3n2Cc2ccc(Cl)cc2)CC1,59% (inactive)
19,O=C(NC1CCN(CC(=O)N2CCOCC2)CC1)C1CCCCC1,95% (inactive)
20,CCOc1ccc(C(=O)Nc2c(C(=O)Nc3ccccc3OC)oc3ccccc23)cc1OCC,65% (inactive)
21,COc1ccc(Cl)cc1NC(=O)c1c(NCc2sccc2C)sc2c1CCCC2,71% (inactive)
22,CCOc1ccccc1CNS(=O)(=O)c1ccc2[nH]c(=O)ccc2c1,81% (inactive)

row,Compound,survival
1,CCN(CC)c1ncnc2c1cnn2-c1cc(Cl)ccc1C,-5% (active)
2,Cc1cccc(-c2noc(-c3ccc(N4CCOCC4)c([N+](=O)[O-])c3)n2)c1,67% (inactive)
3,Cc1ccc2sc(N3CCN(C(=O)CCS(=O)(=O)c4ccc(F)cc4)CC3)nc2c1C,115% (inactive)
4,CCCSc1nc2sc3c(c2c(=O)n1Cc1ccccc1)CC(C)(CC)OC3 (configuration not stated),14% (active)
5,CCOc1cc(CNCCSc2nnnn2C)ccc1OCc1ccc(Cl)cc1Cl,-6% (active)
6,CCOC(=O)c1ccc(N2C(=O)c3[nH]nc(-c4ccccc4)c3C2c2ccc(C(C)C)cc2)cc1 (configuration not stated),105% (inactive)
7,Cc1ccccc1NC(=O)c1c(NC(=O)c2ccco2)sc2c1CCC(C(C)(C)C)C2 (configuration not stated),74% (inactive)
8,O=C1[C@@H]2CSC(c3ccc(C(F)(F)F)cc3)N2C(=O)N1c1ccccc1 (some centres not stated),81% (inactive)
9,CC(C)CN1C(=O)c2ccc(Br)cc2C1=O,67% (inactive)
10,CCn1c(SCC(=O)NC2CCCC2)nnc1-c1ccccc1,75% (inactive)
11,COc1ccccc1-c1nnc(SCC(=O)c2ccc(Cl)cc2)n1-c1ccccc1,1% (active)
12,O=C1CN(C(=O)Cc2ccc(F)cc2)C(c2ccccc2)c2cc(Cl)ccc2N1 (configuration not stated),127% (inactive)
13,COc1ccc(NC(=O)Cn2cc(C#N)c3ccccc32)cc1,67% (inactive)
14,COC(=O)c1ccccc1NC(=O)NCCc1c(C)nn(C)c1C,86% (inactive)
15,CCOC(=O)c1ccc(NC(=O)C2CCN(S(=O)(=O)Cc3ccccc3)CC2)cc1,66% (inactive)
16,COc1cc(OC)c(NC(=O)N2CCN3CCCCC3C2)cc1Cl (configuration not stated),75% (inactive)
17,Cc1c(N)c(C)c(N)c(C)c1N,96% (inactive)
18,Cc1ccc(C)c(N(C)C(=O)CCNC(=O)Cn2cnc3ccccc3c2=O)c1,69% (inactive)
19,Cc1ccc2c(c1)NC(=O)C(CC(=O)Nc1ccccc1Cl)O2 (configuration not stated),77% (inactive)
20,N#CC1=C2SCN(C3CCCCC3)CN2C(=O)CC1c1ccc(F)cc1 (configuration not stated),87% (inactive)
21,Fc1ccc2[nH]c(-c3cccs3)cc2c1,54% (inactive)
22,CC(C)(C)C(=O)Nc1ccc(-c2nc3ccc(NC(=O)C(C)(C)C)cc3[nH]2)cc1,105% (inactive)

row,Compound,survival
1,Cc1ccc(Nc2nc3ccccc3c3nncn23)cc1C,-4% (active)
2,Cn1c(C=Nc2ccc(Cl)cc2)nc2ccccc21,83% (inactive)
3,CCc1ccc(CNC(=O)C(C)n2ccc3cc(S(=O)(=O)N4CCCCCC4)ccc32)cc1 (configuration not stated),94% (inactive)
4,Cn1cnc2c(=O)oc3ccc(S(=O)(=O)N4CCN(c5ccccc5)CC4)cc3c21,77% (inactive)
5,Cn1c(SCc2ccccc2)nnc1-c1ccccc1,93% (inactive)
6,CC(C)Nc1nc(NC(N)=O)nc(NC(C)C)n1,104% (inactive)
7,COc1ccc2cc(CNc3ccccc3)c(=O)n(CC(=O)Nc3ccc(C(C)=O)cc3)c2c1,68% (inactive)
8,CCOc1ccc(CNC(=O)Cn2c(=O)c3cccn3c3ccc(F)cc32)cc1,80% (inactive)
9,Cc1ccc(-c2nn(-c3ccc(F)cc3)c3c2cnc2cc(F)c(F)cc23)cc1,82% (inactive)
10,Cc1cccc(-n2c(SCC(=O)Nc3ccc(C)c(C)c3)nc3n[nH]c(C)c3c2=N)c1,87% (inactive)
11,CCCCN(C)CC(O)Cn1cc(/C=C/C(=O)c2ccc(OC)c(OC)c2)c2ccccc21 (configuration not stated),67% (inactive)
12,Nc1cc(=O)[nH]c(=S)n1-c1ccccc1,99% (inactive)
13,CCN(CC)c1ccc(C(=O)N2CCC(c3c[nH]c4ccccc34)(c3c[nH]c4ccccc34)CC2)cc1,104% (inactive)
14,CC1CCN(c2nnc(-n3cccc3CNc3cccc(F)c3)s2)CC1,93% (inactive)
15,CCOC(=O)c1ccccc1NC(=O)N(C(C)C)C1CCN(C(C)=O)CC1,73% (inactive)
16,CCOC(=O)c1ccccc1NC(=O)CSc1ccc(-c2sc(C)nc2C)nn1,91% (inactive)
17,Cc1nc(-c2ccccc2)sc1-c1ccc(SCC(=O)NCc2ccc(Cl)cc2)nn1,52% (inactive)
18,COc1ccc(C)cc1NC(=O)CC(=O)Nc1ccc2nc3n(c(=O)c2c1)CCCCC3,89% (inactive)
19,COc1ccc(NC(=O)Cn2c(=O)oc3cc(Cl)ccc32)c(OC)c1,91% (inactive)
20,COc1ccc(-c2noc(C3CC(=O)N(c4ccccc4)C3)n2)c(OC)c1 (configuration not stated),101% (inactive)
21,CCc1c(C)sc(NC(=O)c2cc(-c3ccc(OC)c(OC)c3)on2)c1C#N,149% (inactive)

# — PubChem BioAssay AID463173 (ICCB-Longwood Screening Facility, Harvard Medical School, 2010)
